Screening data (PubChem BioAssay)
Dicer processing: inhibitors of Dicer pre-microRNA processing, primary screen, biochemical, cat-ELCCA, chemiluminescence | 47,000 compounds, 6% hits | z-score at 25 µM | cat-ELCCA pre-miR-21 Dicer processing; active compounds read high; in the data active means z-score above about 3, passing the limit was not always enough;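 further: plate controls were vehicle for no effect and no enzyme for full effect; higher signal means more uncleaved substrate so more Dicer inhibition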
Target sequence (Q9UPY3 whole entry, looked up): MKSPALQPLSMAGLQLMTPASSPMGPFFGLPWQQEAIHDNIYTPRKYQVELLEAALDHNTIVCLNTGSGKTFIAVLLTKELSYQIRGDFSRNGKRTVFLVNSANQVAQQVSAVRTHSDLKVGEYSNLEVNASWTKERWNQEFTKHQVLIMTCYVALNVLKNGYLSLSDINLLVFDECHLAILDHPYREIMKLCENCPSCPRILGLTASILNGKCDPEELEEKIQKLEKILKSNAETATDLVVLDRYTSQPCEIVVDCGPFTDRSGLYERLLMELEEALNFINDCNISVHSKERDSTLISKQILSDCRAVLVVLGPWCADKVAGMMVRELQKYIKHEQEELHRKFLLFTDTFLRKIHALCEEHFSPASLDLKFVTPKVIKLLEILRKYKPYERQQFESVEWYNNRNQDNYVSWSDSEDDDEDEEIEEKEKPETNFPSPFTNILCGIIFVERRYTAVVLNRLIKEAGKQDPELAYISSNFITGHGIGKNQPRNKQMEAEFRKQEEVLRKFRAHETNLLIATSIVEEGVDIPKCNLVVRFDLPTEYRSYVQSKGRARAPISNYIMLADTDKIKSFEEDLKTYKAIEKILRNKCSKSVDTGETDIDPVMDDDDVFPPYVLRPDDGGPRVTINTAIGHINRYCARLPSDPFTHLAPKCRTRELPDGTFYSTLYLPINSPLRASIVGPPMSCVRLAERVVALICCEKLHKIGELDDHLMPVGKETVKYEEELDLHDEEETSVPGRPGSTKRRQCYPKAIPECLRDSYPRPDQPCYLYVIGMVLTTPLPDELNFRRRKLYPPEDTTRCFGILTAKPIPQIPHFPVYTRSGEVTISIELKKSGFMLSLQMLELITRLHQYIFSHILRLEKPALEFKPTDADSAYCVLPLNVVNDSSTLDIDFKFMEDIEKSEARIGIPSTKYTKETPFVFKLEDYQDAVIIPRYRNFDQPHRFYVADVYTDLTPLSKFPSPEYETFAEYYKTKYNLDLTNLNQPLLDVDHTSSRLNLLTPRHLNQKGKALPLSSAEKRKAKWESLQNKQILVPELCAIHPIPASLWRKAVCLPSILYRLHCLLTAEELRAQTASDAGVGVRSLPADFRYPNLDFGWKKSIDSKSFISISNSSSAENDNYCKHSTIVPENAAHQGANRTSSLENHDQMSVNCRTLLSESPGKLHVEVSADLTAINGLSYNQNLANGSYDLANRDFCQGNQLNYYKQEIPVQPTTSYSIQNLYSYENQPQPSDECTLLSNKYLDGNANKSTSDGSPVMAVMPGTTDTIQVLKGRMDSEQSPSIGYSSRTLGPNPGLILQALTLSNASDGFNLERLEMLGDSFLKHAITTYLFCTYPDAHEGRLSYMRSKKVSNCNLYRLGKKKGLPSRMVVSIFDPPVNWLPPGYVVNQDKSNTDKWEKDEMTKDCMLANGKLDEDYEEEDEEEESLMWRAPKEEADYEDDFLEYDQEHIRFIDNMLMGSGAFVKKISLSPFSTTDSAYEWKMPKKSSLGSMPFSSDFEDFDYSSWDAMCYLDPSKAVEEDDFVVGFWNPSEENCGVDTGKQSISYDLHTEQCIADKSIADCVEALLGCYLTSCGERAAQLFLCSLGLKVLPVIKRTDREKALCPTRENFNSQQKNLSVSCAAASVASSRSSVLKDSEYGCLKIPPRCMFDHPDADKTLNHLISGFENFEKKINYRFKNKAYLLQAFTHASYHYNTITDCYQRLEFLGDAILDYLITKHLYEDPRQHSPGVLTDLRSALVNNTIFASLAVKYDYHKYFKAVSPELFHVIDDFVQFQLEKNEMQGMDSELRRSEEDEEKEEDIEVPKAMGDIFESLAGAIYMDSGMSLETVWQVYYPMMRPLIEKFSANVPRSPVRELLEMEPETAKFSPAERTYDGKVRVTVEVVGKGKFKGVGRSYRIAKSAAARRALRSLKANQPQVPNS
Active calls of the source: *. The full list was thinned out, with hits kept by preference.

Screening Oc1ccc(Br)cc1CN1CCN(Cc2ccc3c(c2)OCO3)CC1 returned Dicer processing 2.42.
`Cc1ccccc1C1=NC(C(F)(F)F)(C(F)(F)F)N=C(N2CCOCC2)O1` gave Dicer processing -0.79.
Cc1ccc(C2c3c(oc4ccc(C)cc4c3=O)C(=O)N2c2nc(C)c(C)s2)cc1 (stereo unspecified) was read as Dicer processing -0.17.
For Cc1ccc(C)n1-c1ccc(-n2c(C)ccc2C)cc1 the results were Dicer processing -0.06.
`COc1ccc(-c2nc(-c3ccc(C)nc3OC)no2)cc1` gave Dicer processing 0.83.
`COc1ccc(-c2nc3n(n2)C(c2cccnc2)C2=C(CCCC2=O)N3)cc1` (stereo unspecified) gave Dicer processing 1.9.
Screening CN(C)c1ccc(Oc2ccc3c(c2)CCC2C3CCC3(C)C(=O)CCC23)cc1 (stereo unspecified) returned Dicer processing 2.18.
C=CCn1c(NCc2ccc(N(CC)CC)cc2)nc2ccccc21 was read as Dicer processing 2.31.
`Cc1[nH][nH]c(=O)c1C(c1cccnc1)c1c(C)[nH][nH]c1=O` gave Dicer processing -6.34.
Screening CC(C)c1ccc(Nc2nc3cccnc3s2)cc1 returned Dicer processing -0.43.
O=C(NC(=O)c1c(Cl)cccc1Cl)Nc1ccccc1N1CCCCC1 was read as Dicer processing -0.64.
For COc1cc(/C=C/c2nc(=O)c3ccccc3o2)ccc1O the results were Dicer processing 1.25.
Screening Cc1ccc(C2CC(C(F)(F)F)n3ncc(C(=O)NCc4cn(C)nc4C)c3N2)cc1 (stereo unspecified) returned Dicer processing -0.66.
Screening COc1ccc2cc(C(C)C(=O)Nc3ccc(OC(F)(F)F)cc3)ccc2c1 (stereo unspecified) returned Dicer processing 0.66.
`CCc1ccc(S(=O)(=O)Nc2cccc(S(N)(=O)=O)c2)cc1` gave Dicer processing -0.66.
COc1ccccc1OCc1nc2c3c4c(sc3ncn2n1)CCCCC4 was read as Dicer processing -0.5.
For C#CC(CC)(CC)NC(=O)NC(=O)c1ccccc1Cl the results were Dicer processing -0.91.
`CC(C)COC(=O)c1ccc2c(c1)C1C=CCC1C(c1ccc(F)cc1)N2` (stereo unspecified) gave Dicer processing 0.97.
CCOC(=O)C1=C(C)NC2=C(C(=O)CC(C)(C)C2)C1c1ccc(OC)cc1OC (stereo unspecified) was read as Dicer processing 0.08.
Screening N#CCCn1nc(-c2ccccc2)cc1N returned Dicer processing -0.11.
COc1cccc(C2Oc3c(OC)cccc3C3CC(c4cc(OC)ccc4O)=NN32)c1 (stereo unspecified) was read as Dicer processing 2.65.
Screening Cn1c(SCC(=O)c2c[nH]c3ccccc23)nnc1-c1cccs1 returned Dicer processing 2.61.
`O=c1cc(C(F)(F)F)[nH]n1-c1ccccc1` gave Dicer processing -2.63.
`O=C(C1CC1)N1CCc2ccccc21` gave Dicer processing 3.31*.
Screening O=S(=O)(c1ccc2ccccc2c1)N1CCN(Cc2ccc3c(c2)OCO3)CC1 returned Dicer processing 6.61*.
CCOc1ccc(C2c3c(oc4ccccc4c3=O)C(=O)N2c2nc(C)c(C)s2)cc1OC (stereo unspecified) was read as Dicer processing -0.42.
`CCN(CC)CCNc1nc2c(c(=O)n(C)c(=O)n2C)n1Cc1ccc(F)cc1` gave Dicer processing 3.29*.
`COc1cc2ncnc(NCCCn3ccnc3)c2cc1OC` gave Dicer processing 1.89.
`COCCOC(=O)C1=C(C)NC2=C(C(=O)CC(C)(C)C2)C1c1ccc(OC)c(OC)c1` (stereo unspecified) gave Dicer processing 3.71*.
CCOC(=O)c1sc(NC(=O)C2CCCC2)c(C(=O)OCC)c1C was read as Dicer processing -0.74.
For COc1ccc(-c2cn3ccccc3n2)cc1 the results were Dicer processing 5.79*.
Screening CN=C(Nc1cc(C)c(C)cc1C)SC returned Dicer processing -0.54.
Screening Cc1c(S(=O)(=O)Nc2ccccc2C(=O)NCC2CC2)sc2ccc(Cl)cc12 returned Dicer processing -0.69.
`Fc1ccccc1CN1CCN(C2CCCCC2)CC1` gave Dicer processing 4.12*.
Screening Cc1nn2c(C(F)(F)F)cc(-c3ccncc3)nc2c1-c1ccc(Cl)cc1 returned Dicer processing -1.92.
O=c1oc2c(Br)cc(NS(=O)(=O)c3ccc(Cl)cc3)cc2s1 was read as Dicer processing 12.8*.
For O=[N+]([O-])c1cccnc1Sc1ncc2ccccn12 the results were Dicer processing -0.65.
COC(=O)C1=C(C)NC2=C(C(=O)CC(C)(C)C2)C1c1ccccc1OC(C)C (stereo unspecified) was read as Dicer processing -0.3.
For CCn1c(NCc2cc(Cl)ccc2O)nc2ccccc21 the results were Dicer processing 3.02*.
Screening Cc1c2c(=O)[nH]ncc2c(-c2ccccc2)n1CCSCc1c(Cl)cccc1Cl returned Dicer processing -1.63.
For C/C(Nc1ccc([N+](=O)[O-])cc1)=C1/CCOC1=O the results were Dicer processing 1.55.
Nc1cnc(Oc2c(Cl)cccc2Cl)c(C(F)(F)F)c1 was read as Dicer processing 7.31.
For O=C(COC(=O)c1ccccc1Nc1ccccc1F)c1ccccc1 the results were Dicer processing -6.3.
Screening O=C(O)c1cc(Cl)ccc1I returned Dicer processing -1.49.
For COc1ccc(C(=O)NNC(=O)c2scc(Br)c2OC)cc1 the results were Dicer processing -0.04.
For CC1=C2CCC(C)CC23C2C(=O)N(Cc4ccc(Cl)cc4)C(=O)C2C1C1C(=O)N(Cc2ccc(Cl)cc2)C(=O)C13 (stereo unspecified) the results were Dicer processing 0.45.
CC1=CC(c2ccc(Cl)cc2)n2nc(NC(=O)c3ccco3)nc2N1 (stereo unspecified) was read as Dicer processing 9.83*.
For CCOC(=O)c1c(C)csc1NC(=O)Nc1ccc(Cl)cc1 the results were Dicer processing -0.9.
`COc1ccc(-c2nc(=S)c3c(n2CCCN(C)C)CC(C)(C)OC3)cc1` gave Dicer processing 3.13*.
Screening Cc1cc(NC(=O)CSc2nc3c(c(C(F)(F)F)n2)CCc2ccccc2-3)no1 returned Dicer processing 0.15.
For O=C(NNc1c(Cl)cccc1Cl)NS(=O)(=O)c1ccc(Cl)cc1 the results were Dicer processing 0.09.
Screening O=S(=O)(Nc1ccccc1)c1ccc2c(c1)Cc1cc(S(=O)(=O)Nc3ccccc3)ccc1-2 returned Dicer processing 0.91.
`Cn1c(=O)[nH]c(=O)c2c1nc(N1CCNCC1)n2CC(O)COc1ccccc1` (stereo unspecified) gave Dicer processing -1.17.
Screening CC1CCc2oc3ccc(NS(=O)(=O)c4cccc5cccnc45)cc3c2C1 (stereo unspecified) returned Dicer processing -0.24.
CCOC(=O)Oc1ccc2c(=O)c(Oc3ccc(OC)cc3)c(C(F)(F)F)oc2c1 was read as Dicer processing 0.26.
Cn1nccc1NS(=O)(=O)c1ccc(C(C)(C)C)cc1 was read as Dicer processing -0.85.
Screening Cc1ccccc1CN1C(=O)C(O)(CC(=O)c2ccc3c(c2)OCCO3)c2cc(Cl)ccc21 (stereo unspecified) returned Dicer processing 2.58.
COc1ccc(C2C3=C(CC(c4ccccc4)CC3=O)Nc3nc4ccccc4n32)cc1 (stereo unspecified) was read as Dicer processing 2.28.
